KAT2A inh – blocks human GCN5L2 histone acetyltransferase. Q92830. GCN5L2 HAT assay, ThioGlo1 CoA-SH fluorescence. Potency, µM (highest dose often 58.9 µM), without a hit: at the top dose activity change, negative = inhibition, usual class: inhibitors. 390,000 compounds, 0.21% hits. AID 504327
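Compounds, pin-transferred from DMSO stocks, meet 20nM GCN5L2 for 15 min before the reaction begins with H3(1-25) peptide (75uM) and acetyl-CoA (70uM). Thiol-reactive ThioGlo1 reports CoA release over 20 min at room temperature.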
VDR inhibitor – vitamin D3 receptor (human) inhibition | Potency, µM, inactives show max response, negative = inhibition, most hits filed as inhibitors | 400,000 compounds, 0.93% hits | P11473 | VDR-SRC2-3 peptide fluorescence polarization, 2 h | AID 504847
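VDR–SRC2-3 interaction, FP format. Cmpds 23 nl via pintool, brief spin, 2 h ambient incubation.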
PLK1 PBD block – blocks phosphopeptide binding to human PLK1 polo-box domain; Plk1 PBD binding of FITC phosphopeptide, fluorescence polarization; AID 720504; Potency, µM, for inactives: max response, negative = inhibition, usual class: inhibitors; 360,000 compounds, 2.8% hits; further: series mostly up to about 57 µM; nearly all actives have a fitted effect of over 65% in size
DT40 TDP1 CPT – DT40-hTDP1 cell growth loss with CPT; chicken DT40 Tdp1-/-;hTDP1 cells + 20 nM CPT, ATP luminescence, 48 h; Potency, µM (series often up to 46.2 µM), for the others: at the top dose activity change, negative = growth inhibition, most hits filed as inhibitors; 420,000 compounds, 12% hits; further: nearly all actives have a fitted effect of over 55% in size
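Chicken DT40 Tdp1-/- cells stably complemented with human TDP1 were seeded at 400 cells/well in medium containing 20 nM camptothecin, exposed to pin-transferred compounds, and grown at 37 °C for at least 48 hr. Viability was read as ATP luminescence.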
DT40 TDP1 no CPT – qHTS for Inhibitors of human tyrosyl-DNA phosphodiesterase 1 (TDP1): qHTS in cells in absence of CPT. AID 686978, 2013. DT40 Tdp1-/- hTDP1 cells, no CPT, ATP luminescence, 48 h. Potency, µM (highest dose often 46.2 µM), for the others: at the top dose activity change, negative = growth inhibition, hits mostly inhibitors. 420,000 compounds, 15% hits; further: nearly all actives have a fitted effect of over 55% in size
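Chicken DT40 Tdp1-/- cells stably complemented with human TDP1 were seeded at 400 cells/well with DMSO in place of 20 nM camptothecin. After compound pinning, cells grew at least 48 hr at 37 °C; viability read by CellTiter-Glo luminescence.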
TDP1 inh – TDP1 (human) enzyme inhibition | Q9NUW8 | recombinant TDP1, AlphaScreen DNA substrate cleavage | Potency, µM (top dose mostly 130 µM), for inactives: top-dose activity change, negative = inhibition, usual class: inhibitors | 350,000 compounds, 0.28% hits | AID 485290; further: nearly all actives have a fitted effect of over 40% in size
Target sequence (Q9NUW8 whole entry, looked up): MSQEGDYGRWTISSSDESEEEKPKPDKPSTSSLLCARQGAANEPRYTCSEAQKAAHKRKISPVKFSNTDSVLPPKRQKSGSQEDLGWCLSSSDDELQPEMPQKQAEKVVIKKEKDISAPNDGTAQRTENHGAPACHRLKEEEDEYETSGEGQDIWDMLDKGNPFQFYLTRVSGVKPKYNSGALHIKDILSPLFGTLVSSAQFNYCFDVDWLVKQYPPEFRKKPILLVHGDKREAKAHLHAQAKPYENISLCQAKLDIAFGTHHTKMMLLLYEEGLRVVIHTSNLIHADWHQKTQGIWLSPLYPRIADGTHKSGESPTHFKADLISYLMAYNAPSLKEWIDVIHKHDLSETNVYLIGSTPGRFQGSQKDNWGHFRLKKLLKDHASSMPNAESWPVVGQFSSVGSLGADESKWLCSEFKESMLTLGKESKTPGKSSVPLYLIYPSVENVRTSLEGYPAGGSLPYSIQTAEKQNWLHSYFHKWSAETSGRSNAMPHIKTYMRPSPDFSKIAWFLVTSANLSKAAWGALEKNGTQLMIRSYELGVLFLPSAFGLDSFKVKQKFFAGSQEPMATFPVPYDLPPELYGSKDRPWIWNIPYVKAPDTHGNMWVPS
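Compounds were preincubated with Tdp1 (1 nM final) for 15 min at room temperature before substrate (15 nM final) started a 5 min reaction; beads (10 ug/ml final) were then added for 10 min before AlphaScreen detection.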
The depositor's hits bear a star; ? = inconclusive; · = no result shown; ! = not active in a repeat; [ ] = dose if it differs, or a comment. The list is not random: actives were taken first. Their share in the collection is about 18%. The call rests on the fitted dose curve; in most records, active means well fitted curve in the direction sought with a large enough effect; inconclusive means small, poorly fitted or top-dose-only effect, or another doubt; inactive means no such curve, though single readings can be large; an effect the other way counts as inactive or inconclusive. On the % scale 0 is the no-effect control and ±100 the full control effect; potency means the concentration at half of the fitted maximal effect.

SMILES	KAT2A inh	VDR inhibitor	PLK1 PBD block	DT40 TDP1 CPT	DT40 TDP1 no CPT	TDP1 inh
COc1cccc(N2CCN(C(=O)c3ccc(CSc4nc5ccncc5[nH]4)cc3)CC2)c1	-1%	-16%	-4%	18µM*	18µM*	3%
CC(C)Cc1ccc(CN2CCCC(NC(=O)CCCN3CCCC3=O)C2)cc1 (centres undefined)	-3%	-2%	-3%	?	21µM*	2%
CC(=C/c1ccccc1)/C=N/n1c(-c2ccncc2)n[nH]c1=S	-2%	-2%	-21%	?	16µM*	8%
Cc1cccc(CCN=c2c([N+](=O)[O-])nn(-c3ccccc3)n2O)c1	-8%	-9%	-2%	15µM*	?	9%
COc1ccc(S(=O)(=O)NC(C(=O)OCC(=O)Nc2ccc(N3CCOCC3)cc2)C(C)C)cc1 (centres undefined)	·	2%	-5%	-24%	?	·
CC(C)OC(=O)c1ccc(Cn2nnc3sc4c(c3c2=O)CCCC4)cc1	-9%	-12%	·	?	?	-3%
CCCN(CCC)c1cc(C)nc2nc(-c3ccc(Cl)cc3)nn12	-5%	12%	·	-12%	-15%	-7%
O=C(CCn1c(SCC(=O)NCc2ccco2)nc2ccccc2c1=O)NCCc1ccccc1	-6%	-27%	-5%	5%	?	0%
CC[C@@H](CC1CCCCC1)C(=O)N(Cc1ccccc1)c1ccccc1	-1%	-10%	1%	4.6µM*	4.1µM*	-20%
CCOc1ccc(NC(=S)N(CCCN2CCOCC2)Cc2cn(C)c3ccccc23)cc1	-2%	-4%	-1%	?	15µM*	-1%
COCCNS(=O)(=O)c1ccc2c3c(cccc13)C(=O)N2C	-19%	-9%	-7%	-10%	-21%	-5%
Cc1ccc(-c2nc(CS(=O)(=O)CC(=O)NCCc3ccccc3)c(C)o2)cc1	-7%	-13%	·	-1%	-21%	1%
CCOC(=O)C(=CNNc1c(C)csc1C(=O)OC)C(=O)OCC	-2%	-18%	-6%	?	15µM*	4%
CC(Oc1cccc(Cl)c1)C(=O)Nc1cc(Cl)ccc1N1CCOCC1 (centres undefined)	-1%	-8%	-11%	21µM*	?	-5%
O=C(Cc1ccccc1)Nc1ccc2c(c1)OC1(CCCC1)O2	-4%	-8%	1%	?	?	6%
Nc1nc(SCC(=O)Nc2cccnc2Cl)n[nH]1	-5%	-19%	12µM*	?	?	5%
COc1cc(OC)cc(-c2nnc(SCc3cccnc3)o2)c1	-2%	-3%	-6%	26µM*	-25%	3%
CCC(=O)C1=C(c2cccc(OC)c2)N(C(=O)CC)n2c(nnc2C2CCCCC2)S1	2%	13%	·	8.2µM*	12µM*	0%
CCCOc1ccc(C(=O)NC(=S)N2CCN(c3cc4c(cc3F)c(=O)c(C(=O)O)cn4CC)CC2)cc1	-2%	10%	-13%	16µM*	15µM*	8%[0.0935 µM]
CCOC(=O)C1CCCN(C(=O)c2cn(C)c(=O)c3cc(OC)c(OC)cc23)C1 (centres undefined)	0%	-4%	-10%	-7%	-28%	9%
COc1ccc(-c2nc(CS(=O)(=O)CC(=O)NCCc3cc(OC)ccc3OC)c(C)o2)cc1	-3%	9%	1%	?	23µM*	7%
COc1ccc(N2CCN(C(=O)CSc3nc4ccccc4nc3Cc3ccc(Cl)cc3)CC2)cc1	-3%	-4%	·	21µM*	?	0%
Cc1cccc(CCN(CC(=O)NC2CCCCC2)C(=O)c2csnn2)c1	-9%	6%	-10%	10%	-17%	1%
Fc1ccc2c(-c3cccc(C(F)(F)F)c3)c(-c3ccccc3)ncc2c1	-11%	1%	-4%	?	15µM*	-10%
CC(C)CCOc1ccc(C2CC(=O)N(C)C2=O)cc1 (centres undefined)	-6%	-12%	-2%	-14%	-19%	1%
SMILES	KAT2A inh	VDR inhibitor	PLK1 PBD block	DT40 TDP1 CPT	DT40 TDP1 no CPT	TDP1 inh
COC(=O)[C@@H]1CC2=CC(=O)CC[C@]2(C)[C@@]23O[C@@H]2C[C@@]2(C)[C@H](CC[C@@]24CCC(=O)O4)[C@@H]13	21%	9%	·	·	·	0%
O=C(Nc1ccncc1)C1C(=O)c2ccccc2N(Cc2ccccc2)C1=O (centres undefined)	·	?	·	1µM*	0.71µM*	0%
COc1ccccc1NS(=O)(=O)c1cccc(-n2c(O)c(C=Nc3ccccc3C(=O)O)c3ccccc3c2=O)c1	?	-18%	30µM*	?	13µM*	4%
CCOC(=O)c1sc(N2C(=O)C(O)=C(C(=O)c3ccc(C)o3)C2c2cccc([N+](=O)[O-])c2)nc1C (centres undefined)	?	?	24µM*	-9%	?	8%
CN(C)S(=O)(=O)c1ccc(C(=O)NN2C(=O)NC3(CCCCC3)C2=O)cc1	2%	-12%	-1%	4%	0%	-6%
O=C1[C@H]2[C@@H](c3ccccc3)N[C@]3(CCCN(CC4CCCCC4)C3=O)[C@H]2C(=O)N1Cc1ccccc1	·	·	-21%	?	?	·
CC(C)Cc1ccc(CN2CCCC(NC(=O)CCN3CCOCC3)C2)cc1 (centres undefined)	0%	-17%	4%	?	?	5%
O=C(CC(SCCO)c1ccc([N+](=O)[O-])cc1)c1ccco1 (centres undefined)	26%	-4%	-15%	-93%	15µM*	2%
CC(C)(C)c1cc2nc(NCc3cccc(Cl)c3)ccn2n1	·	·	-11%	18µM*	16µM*	·
CNc1ncncc1-c1ccccc1CN(C)C	-6%	?	·	4%	-6%	·
COc1ccc2c(c1OC)C(C1c3c(cc4c(c3OC)OCO4)CCN1C)OC2=O (centres undefined)	-7%	-2%	-8%	?	?	?
COc1ccc2c(c1OC)C(=O)N1c3ccccc3C(=O)N(Cc3ccco3)C21 (centres undefined)	·	?	·	10µM*	20µM*	0%
Fc1ccc(CNc2nc(-c3ccccc3)nc3ccccc23)cc1	-7%	7%	6%	?	?	-5%
CCCCN(CC)CCNC(=O)c1cc2c(=O)n(CC)c3ccccc3c2s1	1%	0%	-22%	16µM*	21µM*	8%
CCOC(=O)Cc1csc(NS(=O)(=O)c2ccc(Cl)cc2)n1	1%	-17%	2%	-8%	1%	-2%
COc1cccc(Cl)c1NC(=O)N1CCN(c2cc(C)nc3ccccc23)CC1	-7%	-3%	5%	16µM*	?	3%
COc1ccc(NC(=O)c2cc3c([nH]c4ccccc43)c(C)n2)cc1	-6%	-14%	-6%	-3%	-22%	6%
Cc1ccc(S(=O)(=O)N(CC(=O)Nc2cccnc2)c2cc(Cl)ccc2C)cc1	-14%	14%	·	16µM*	18µM*	-2%[12.3 µM]
COc1ccc(S(=O)(=O)NCC(c2ccco2)N2CCN(c3ccccc3F)CC2)cc1C (centres undefined)	-14%	4%	·	21µM*	18µM*	10%

Screening data (PubChem BioAssay)
